Experimental findings from ChEMBL document CHEMBL3988442, “University of Dundee, Small-Polar-MMV Screening Library” (2021) are described below.

This assay addresses T1, Aspartate--tRNA(Asp/Asn) ligase (Mycobacterium tuberculosis (strain ATCC 25618 / H37Rv)) (UniProt P9WFW3).
T1 sequence (whole entry): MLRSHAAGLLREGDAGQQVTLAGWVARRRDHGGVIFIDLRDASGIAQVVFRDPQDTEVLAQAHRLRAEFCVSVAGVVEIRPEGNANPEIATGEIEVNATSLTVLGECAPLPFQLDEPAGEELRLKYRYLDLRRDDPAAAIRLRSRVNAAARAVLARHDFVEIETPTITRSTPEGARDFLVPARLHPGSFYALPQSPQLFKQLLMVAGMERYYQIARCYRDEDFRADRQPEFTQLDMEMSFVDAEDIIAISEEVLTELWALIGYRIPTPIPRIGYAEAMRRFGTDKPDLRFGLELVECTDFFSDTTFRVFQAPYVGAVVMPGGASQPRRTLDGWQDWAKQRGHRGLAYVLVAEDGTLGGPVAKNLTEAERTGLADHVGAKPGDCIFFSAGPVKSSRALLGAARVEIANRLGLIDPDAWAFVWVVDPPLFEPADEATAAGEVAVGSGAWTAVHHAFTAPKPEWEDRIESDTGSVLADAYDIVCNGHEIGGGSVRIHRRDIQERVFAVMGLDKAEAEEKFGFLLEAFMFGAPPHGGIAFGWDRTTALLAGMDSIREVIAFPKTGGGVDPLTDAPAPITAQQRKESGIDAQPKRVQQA
Briefly: Assay for Asp RNA synthetase-1 from Mycobacterium tuberculosis. It counts as functional. Further details: scale not given: in the data most compounds retested in dose-response had high values. The following applies: 30 µM.
For `CC(C(=O)NCc1ccnc(N(C)C)c1)n1cncn1` (stereo not given), the Percent Effect was 0.0335%.

As for `Cc1ccc(C(=O)N2CCN(C(=O)NC(C)Cn3ccnc3)CC2)o1` (stereo not given), the Percent Effect was -1.92%. Under `CS(=O)(=O)NCc1nnc2n1CCN(CC1CC1)C2` stands 2.77%; under `Cc1nc(N2CCN(C(=O)C(C)(C)C)CC2)cc(-n2cnc(C)c2C)n1`, 0.832%; under `CC(CNC(=O)N1CCSCC1)Cc1cccs1` (stereo not given), 1.56%. Then `C[C@H]1C[C@@H]2CCN(C(=O)c3cccn3C)C[C@H]2O1`, with -3.96%; and `O=C(c1cc(Cl)c2c(c1)OCO2)N1CCN(c2ccccn2)CC1`, with -0.949%; and `c1cnnc(N2CCCC2CNc2ncnc3c2CCC3)c1` (stereo not given), with -0.597%. Consider `Cc1nnc2n1CCN(CCOc1ccccc1)C2`, for which the Percent Effect is -6.3%. `Cn1nc(C2CCCN(C(=O)Cc3ccsc3)C2)c2nccnc21` (stereo not given): the Percent Effect is -0.402%.

For `Cc1cc(CN(C)C(=O)c2cccc(N3CCCC3=O)c2)no1`, the Percent Effect was 4.48%. Under `CCc1noc(C)c1C(=O)N1CCCC1c1c(C)nn(C)c1OC` (stereo not given) stands -3.25%; under `Fc1ccc(CN2CCC(c3n[nH]c4nccnc34)CC2)cc1F`, 0.372%; under `CC(C)c1nn(C)c(N(C)C)c1CNCc1cccc(CN(C)C)c1`, 2.36%. Then `Cc1cc(C(F)(F)F)c2c(C3CCN(S(=O)(=O)N(C)C)CC3)noc2n1`, with 7.31%; and `O[C@]1(c2ccccn2)CC[C@@H]2CN(Cc3cccc4ncccc34)C[C@@H]21`, with 0.581%. Then `CCc1ccc(CCC(=O)N2CCOCC2c2ncon2)cc1` (stereo not given), with 2.77%. With `COCCN1C[C@@H](C)[C@@]2(COCCN(C(=O)c3cnc(C)cn3)C2)C1`, the Percent Effect is -1.78%.

On to `Cc1cc(CN2CCCC2Cn2cncn2)no1` (stereo not given), for which the Percent Effect is -4.72%.

Take `Cc1[nH]/c(=N\C(=O)c2csc(NC3CC3)n2)sc1C`: the Percent Effect is -4.09%. `O=C(NC1COC2(CCN(Cc3ccccn3)CC2)C1)c1ccccn1` (stereo not given): the Percent Effect was -7.74%. Then `Cc1ccc2c(c1)CN(C(=O)c1ccccc1F)C(CN(C)C)CO2` (stereo not given), with 5.11%.

On to `CS(=O)(=O)N1CCC(Oc2cnccn2)CC1`, for which the Percent Effect was -0.656%.

In the case of `CC(O)CN(CC(=O)NC(=O)NCC(F)(F)F)c1ccccc1` (stereo not given), the Percent Effect is -7.32%. Then `CCc1nnc2n1CC(CNCc1ccncc1)CC2` (stereo not given), with -3.51%. Turning to `CCOc1nnc(CN2CCC(N(C)Cc3noc(C)n3)C2)s1` (stereo not given), the Percent Effect amounted to 5.37%. Turning to `COCCCN(CCOC)C(=O)Nc1ccccc1Br`, the Percent Effect was -10.6%.

Take `CC(C)(C)n1ncc2c1CCCC2NCc1cccc2c1OCO2` (stereo not given): the Percent Effect was -0.568%. Then `CNC(=O)NC(=O)Cn1cc(-c2ccccc2)cn1`, with -2.46%; and `Cc1nc(COC[C@@H]2CC[C@H]3[C@H](CCN3S(C)(=O)=O)O2)cs1`, with 6.16%; and `Cc1nn2cccnc2c1C(=O)N1CCCC(Nc2ccccc2)C1` (stereo not given), with 1.98%. Regarding `CC(C)NC(=O)Cn1cc(-c2ccccc2)cn1`, the Percent Effect was -0.189%. Then `Cc1ccc(C)c(C(C(=O)O)N2CCCN(Cc3ccccn3)CC2)c1` (stereo not given), with -3.28%; and `O=C(CCC1CCN(Cc2ncc[nH]2)CC1)Nc1ccccc1Cl`, with 0.166%. Under `CSCC[C@H](N)C(=O)NCc1cc2n(n1)CCCN(C(=O)C1CCC1)C2` stands -3.26%. Under `COc1cc(C)sc1C(=O)N1CC(c2cccnc2)C1` stands 3.09%. Take `Cc1ncc(-c2ccnc(N3CCCCC3)n2)c(=O)[nH]1`: the Percent Effect was -2.84%.

Take `CCC(CC)c1cc(CNC(=O)N2CCOC(C)C2)on1` (stereo not given): the Percent Effect was -0.437%. Then `Cn1c(CC2CCS(=O)(=O)C2)nnc1SCCOc1ccccc1F` (stereo not given), with 2.75%. As to `COc1cccc(C2CC(=O)Nc3nc(N)sc32)c1OC` (stereo not given), the Percent Effect came out at 65.3%.
